The whole screen tested about 2,300 compounds, of which about 550 (24%) were called active. How the calls were made is not given here. Only a sample is shown. Measured potencies and affinities stand elsewhere.

This assay is described as follows: Vero E6 cell cytotoxicity, dose response, cytotoxicity control for non-replicating M. tuberculosis project, secondary assay (AID 492998). As to conditions: series mostly up to 20 µM.
With `Cc1ccc(CCC(=O)Nc2ccc([N+](=O)[O-])cc2)o1`, the result was inactive.

As to `CN(C)c1ccc(NC(=O)COC(=O)c2cc(Cl)ccc2[N+](=O)[O-])cc1`, the result was inactive.

As for `CC[n+]1c(/C=C(\C)Nc2ccccc2)sc2ccccc21`, the call was inactive.

On to `CC(C)(C)c1cc(CN2CCN(CCO)CC2)cc(C(C)(C)C)c1O`, for which the molecule was classed as inactive. For `COc1ccc(-c2noc(CCC(=O)Nc3cccc(C)c3)n2)cc1`, the result was inactive.

For the molecule `Cc1ccc2c(CC(=O)OCC(=O)Nc3ccc(Cl)cn3)coc2c1`, the outcome was inactive.

Turning to `OC(CNCCc1ccc(C(F)(F)F)cc1)COc1ccc2ccccc2c1` (centres undefined), the call was inactive. Consider `CC(C)OC(=O)COc1ccc(-c2ccccc2)cc1`, for which the result was inactive. With `Cc1noc(C)c1COc1ccc(C(=O)Nc2ccccn2)cc1`, the molecule was classed as inactive. On to `N#Cc1nc(-c2ccc(OCc3ccccc3)cc2)oc1NCCCn1ccnc1`, for which the molecule was classed as inactive. The same measure for `CC1=NN(C(=O)c2csc(C(C)C)c2)C(O)(C(F)(F)F)C1` (centres undefined): “inactive”; for `O=C(c1ccccc1[N+](=O)[O-])N1N=C(c2ccccc2)CC1(O)C(F)(F)F` (centres undefined): “inactive”. Next, `CC1=NN(C(=O)c2ccc(Cn3nc(C)c(Br)c3C)cc2)C(O)(C(F)(F)F)C1` (centres undefined): “inactive”; `CC1=NN(C(=O)c2csc(C)c2)C(O)(C(F)(F)F)C1` (centres undefined): “inactive”. Next, `CC(=O)N(c1nnc(-c2ccc(C)cc2)s1)C1CCCC1`: “inactive”; `COc1ccc(-c2nnn(Cc3ccccc3)n2)cc1`: “inactive”; `Cc1nnc(N/N=C/c2ccc(-c3ccc(Br)cc3)o2)n1N`: “inactive”. For `O=C(OCC(=O)N1CCC(c2ccccc2)=N1)c1ccc([N+](=O)[O-])s1`, the call was inactive.

Regarding `O=C(NCCCN1CCOCC1)c1ccc(CSc2ccc(Cl)cc2)cc1`, the molecule was called inactive. The same measure for `O=C(OCn1nnc2ccccc2c1=O)c1ccc(Br)o1`: “inactive”; for `COc1cccc(C(=O)OCn2nnc3ccccc3c2=O)c1OC`: “inactive”. The same measure for `CCc1cc(OCCCCNCc2ccccc2)ccc1Cl`: “inactive”; for `C=CCOc1ccc(CNCCO)cc1OCC`: “inactive”; for `CCCn1nnnc1NCc1ccc(CC)cc1`: “inactive”.

With `O=C(CCCSc1nc2ccccc2s1)NCc1ccco1`, the molecule was called inactive. Next, `CC(C)CCC1=NN(C(=O)c2ccco2)C(O)(C(F)(F)F)C1` (centres undefined): “inactive”; `O=C1CC(=O)CC(c2ccccc2)C1`: “inactive”; `Cc1cccc(N2CCN(Cc3ccc([N+](=O)[O-])o3)CC2)c1C`: “inactive”.

Consider `CCCC(=O)N1CCC(Cc2ccccc2)CC1`, for which the result was inactive. The same measure for `NC1=NC[C@H](Cc2ccccc2)N1CCCCC1CCCCC1`: “inactive”; for `CCc1ccc(N2CCN(CCNC(=O)Nc3ccc(OC)cc3)CC2)cc1`: “inactive”; for `COc1ccc(-c2cc(C(F)(F)F)nc(S(C)(=O)=O)n2)cc1`: “inactive”. The same measure for `O=C(Oc1c(-c2ccco2)oc2ccccc2c1=O)c1cccnc1`: “inactive”; for `CC(=O)Oc1c(-c2ccco2)oc2ccccc2c1=O`: “inactive”. Regarding `Cc1ccc2c(C)ccc(O)c2n1`, the call was inactive. With `Cc1cccc(NCc2nnc(-c3ccccc3)o2)c1C`, the outcome was inactive. The same measure for `CC(C)(C)C(=O)COc1ccccc1[N+](=O)[O-]`: “inactive”; for `COc1cccc(C(=O)OCC(=O)Nc2nnc(-c3ccccc3)o2)c1`: “inactive”. Next, `CCOc1ccccc1C(=O)OCC(=O)Nc1nnc(-c2ccccc2)o1`: “inactive”; `CCS(=O)(=O)c1ncc(Cl)c(C(=O)Nc2ccc(S(=O)(=O)N(C)c3ccccc3)cc2)n1`: “inactive”. The same measure for `CCCCNC(=O)Nc1nnc(-c2ccc(OCC)cc2)o1`: “inactive”. Turning to `O=C(Nc1nnc(-c2ccc3c(c2)CCCC3)o1)c1c(F)cccc1F`, the outcome was inactive. With `Cc1cccc(C(=O)Nc2nnc(-c3cccnc3)o2)c1`, the molecule was called inactive. Next, `CCOc1ccc(C(=O)Nc2nnc(C3=COCCO3)o2)cc1`: “inactive”. On to `c1ccc(-c2nnc(SCc3cn4ccsc4n3)o2)cc1`, for which the call was inactive. The same measure for `CCS(=O)(=O)c1ncc(Cl)c(C(=O)Nc2ccc(C)cc2)n1`: “inactive”; for `CCCCn1c(N)c(-c2nc3ccccc3o2)c2c([N+](=O)[O-])nn(CC)c(=O)c21`: “inactive”. As to `CCOC(=O)c1sc(NC(=O)CCN2CC(C)OC(C)C2)c(C(=O)OCC)c1C` (centres undefined), the result was inactive.

As to `CCCNC(=O)NC(=O)COc1ccc(-c2ccc(C#N)cc2)cc1`, the molecule was called inactive. The same measure for `Cc1ccc(NCCC(=O)c2cccs2)cc1Cl`: “inactive”.

As for `Cc1ccc(Sc2ncccc2N)cc1`, the molecule was called inactive. For `Oc1ccccc1CN1CCCC(N2CCN(c3cccc(C(F)(F)F)c3)CC2)C1` (centres undefined), the molecule was classed as inactive. As for `C/C(=N\Nc1ccc(Cl)cc1)c1ccccn1`, the molecule was classed as inactive. As for `COc1ccc2oc(=O)c(/C(C)=N/NC(=O)c3ccncc3)cc2c1`, the molecule was classed as inactive.

For the molecule `CC(C)c1ccc(/C=N/NC(=O)c2ccccn2)cc1`, the molecule was called inactive. Next, `CC(/C=C\C=C\c1ccccc1)=N\NC(=O)c1cncc(Br)c1`: “inactive”; `O=C(CCc1c[nH]c2ccccc12)Nc1ncccc1O`: “inactive”. As for `Cc1ccnc(NC(=O)CCc2c[nH]c3ccccc23)c1`, the molecule was called inactive.

Regarding `COc1cc(/C=N/NC(=O)c2ccccn2)ccc1OC(=O)c1cccs1`, the result was inactive.

For `C/C(=N\Nc1cccc2cccnc12)c1ccccn1`, the outcome was inactive. In the case of `CCCn1nnnc1NC(=O)COc1ccc(Br)cc1`, the result was inactive. Next, `Cc1ccccc1-n1c(C)cc(/C=N/NC(=O)c2ccncc2)c1C`: “inactive”. For `O=[N+]([O-])c1ncccc1Oc1nc(-c2cccnc2)nc2ccccc12`, the molecule was classed as inactive.

In the case of `Clc1ccccc1OCc1nnc(-c2ccccc2)o1`, the outcome was inactive. The same measure for `CCOC(=O)/C=C1\Nc2ccccc2OC1=O`: “inactive”; for `N=c1oc2ccccc2cc1C(=O)Nc1ccccc1`: “inactive”. Turning to `N#CC(C(=O)Nc1ccccc1)=C1Nc2ccccc2N1`, the outcome was inactive. For the molecule `Cc1ccc(OC(=O)c2ccc(Br)o2)cc1`, the molecule was classed as inactive. Regarding `CCC(=O)c1ccc(OCC(=O)OCC(=O)c2cc(C)n(C3CC3)c2C)cc1`, the molecule was called inactive. Next, `CC(C)(C)NCc1cc(Br)ccc1OCc1cccs1`: “inactive”; `O=C(OCC(=O)N1CCN(c2ccccc2)CC1)c1cnc(Cl)c(Cl)c1`: “inactive”; `O=C(NCc1ccco1)c1nc2ccccc2s1`: “inactive”. As to `O=C1CC(N2CCN(c3ccccc3)CC2)C(=O)N1CCc1ccccc1` (centres undefined), the outcome was inactive. Take `COC(=O)COc1ccc(-c2ccccc2)cc1C=O`: the molecule was called inactive. The same measure for `CC(C)(O)C#Cc1ccc(C(=O)Nc2ccc3c(c2)OCO3)s1`: “inactive”; for `C#CCSc1nnc(-c2ccc([N+](=O)[O-])cc2)o1`: “inactive”; for `O=[N+]([O-])c1ccc2nc(SCc3cn4ccccc4n3)[nH]c2c1`: “inactive”.

For the molecule `O=C(Nc1nc2ccccc2[nH]1)c1cccc([N+](=O)[O-])c1`, the call was inactive.

On to `N/N=C(/Cc1nc2ccccc2[nH]1)c1ccc([N+](=O)[O-])cc1`, for which the result was inactive.

The values above are taken from PubChem BioAssay AID492998 (Southern Research Specialized Biocontainment Screening …, 2010).
